Results from the supplement of paper PMC12350171.
Structures can show the parent of a compound that is named as a salt. Values without a mark were called inactive.

Key:
Details in all cases: 20 µM
[1] = system: Salmonella enterica typhimurium; assay: growth AUC normalised to DMSO control (fraction of control); higher = less growth inhibition, active = hit call of the paper
How it was run: (§1)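 Three biological replicates were carried out, with OD578 read hourly for 24 h. Before inoculation at a starting OD578 of 0.01, pathogens were passaged anaerobically twice; plates were pre-reduced mGAM containing 20 μM compound and 1% DMSO, sealed with breathable membranes, and the Haemophilus parainfluenzae medium carried added hemin and NAD. Area under each growth curve was calculated by the trapezoidal rule up to the exponential-to-stationary transition and normalised to DMSO controls on the same plate.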

Shigella flexneri = assay: as above
How it was run: as §1

Vibrio cholerae = assay: as above
How it was run: as §1

[2] = system: Yersinia pseudotuberculosis; assay: as above
How it was run: as §1

P. vulgatus RND KO = assay: growth AUC normalised to DMSO control (median) (fraction of control); higher = less growth inhibition, active = hit call of the paper
How it was run: (§2)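 Anaerobic growth was tracked hourly at OD578 for 24 h in 96-well plates of mGAM seeded at OD578 0.01 with each approved-drug library compound at 20 μM and 1% DMSO. Strains had first been passaged twice overnight without oxygen. Three biological replicates were run. The reported median is the area under the curve, calculated by the trapezoidal rule on curves truncated at entry into stationary phase and normalised to vehicle wells on the same plate.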

P. vulgatus WT = assay: as above
How it was run: as §2

[3] = system: S. enterica typhimurium WT; assay: as above
How it was run: as §2

[4] = system: S. enterica typhimurium tolC KO; assay: as above
How it was run: as §2
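Throughout, for growth AUC normalised to DMSO control (median): active when median AUC fell below 0.1.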

SMILES	growth AUC normalised to DMSO control [1]	growth AUC normalised to DMSO control (Shigella flexneri)	growth AUC normalised to DMSO control (Vibrio cholerae)	growth AUC normalised to DMSO control [2]	growth AUC normalised to DMSO control (P. vulgatus RND KO)	growth AUC normalised to DMSO control (P. vulgatus WT)	growth AUC normalised to DMSO control [3]	growth AUC normalised to DMSO control [4]
CCC(=O)O[C@@H](O[P@](=O)(CCCCc1ccccc1)CC(=O)N1C[C@H](C2CCCCC2)C[C@H]1C(=O)O)C(C)C [Fosinopril]	1	1.04	1.05	1	0.998	1.02	1	1.01
CN(C(=O)CN(CCO)CC(=O)N(C)C(C)(C)Cc1ccccc1)C(C)(C)Cc1ccccc1 [Oxethazaine]	0.974	1.01	0.99	0.995	0.688	0.646	1.01	0.966
CC1(C)NC(=O)N(c2ccc([N+](=O)[O-])c(C(F)(F)F)c2)C1=O [Nilutamide]	0.928	0.977	0.957	1	0.964	0.952	0.992	0.999
Cc1oncc1C(=O)Nc1ccc(C(F)(F)F)cc1 [Leflunomide]	0.989	0.988	0.914	1	0.957	1	0.996	0.896
NCCCC[C@H](N[C@@H](CCc1ccccc1)C(=O)O)C(=O)N1CCC[C@H]1C(=O)O [Lisinopril]	1.01	1.02	1.04	1.01	1.05	1.04	1.01	0.997
CC(=O)N(CC(O)CN(C(C)=O)c1c(I)c(C(=O)NCC(O)CO)c(I)c(C(=O)NCC(O)CO)c1I)c1c(I)c(C(=O)NCC(O)CO)c(I)c(C(=O)NCC(O)CO)c1I (stereo not given) [Iodixanol]	0.977	0.943	0.99	0.977	1	0.98	0.996	1
CCC[C@@H]1C[C@@H](C(=O)N[C@@H]([C@H]2O[C@H](SC)[C@H](O)[C@@H](O)[C@H]2O)[C@H](C)Cl)N(C)C1 [Clindamycin hydrochloride]	0.722 (active)	0.648 (active)	0.143 (active)	0.0588 (active)	0.0135 (active)	0.0132 (active)	0.835	0.437
CC(=O)Oc1cc(C(F)(F)F)ccc1C(=O)O [Triflusal]	0.964	0.949	0.959	0.954	0.979	1	0.995	0.955
C[C@@H]1C[C@H]2[C@@H]3CCC4=CC(=O)C=C[C@]4(C)[C@@]3(Cl)[C@@H](O)C[C@]2(C)[C@@]1(OC(=O)c1ccco1)C(=O)CCl [Mometasone furoate]	1.02	1.07	1.01	1.03	1.04	1.06	1.01	0.991
C[N+](C)(C)CCOC(N)=O [Carbachol chloride]	1.03	1.07	1.08	1.01	1.09	1.05	1.01	1.01
Nc1nc(N)c2nc(-c3ccccc3)c(N)nc2n1 [Triamterene]	0.942	1.06	0.99	0.95	0.973	0.971	0.954	0.939
Cc1ncc([N+](=O)[O-])n1CC(C)O (stereo not given) [Secnidazole]	0.996	0.953	0.99	1	0.0215 (active)	0.0204 (active)	1.01	1
Cc1cccc(C)c1NC(=O)CN1CCN(CCCC(c2ccc(F)cc2)c2ccc(F)cc2)CC1 [Lidoflazine]	1.01	1.02	1.01	1.02	1.04	1.04	1.01	0.938
NS(=O)(=O)c1cc(C2(O)NC(=O)c3ccccc32)ccc1Cl (stereo not given) [Chlorthalidone]	1	0.989	0.995	0.994	1	0.986	1	0.998
Nc1ccc(S(=O)(=O)Nc2ncccn2)cc1 [Sulfadiazine]	0.989	0.974	1	0.987	0.996	0.995	0.986	1
CCn1cc(C(=O)O)c(=O)c2cc(F)c(N3CCNC(C)C3)c(F)c21 (stereo not given) [Lomefloxacin hydrochloride]	0.00422 (active)	0.0101 (active)	0.0243 (active)	0.0292 (active)	0.035 (active)	0.11	0.0147 (active)	0.0041 (active)
Cc1cccc(CN2CCN(C(c3ccccc3)c3ccc(Cl)cc3)CC2)c1 (stereo not given) [Meclozine dihydrochloride]	0.989	0.961	0.885	0.987	1	0.992	1	1
COc1cc2nc(N3CCN(C(=O)C4CCCO4)CC3)nc(N)c2cc1OC (stereo not given) [Terazosin hydrochloride]	0.998	0.96	0.989	0.989	1.03	1.04	1	1.01
CN(C)CCOC1=Cc2ccccc2Sc2ccc(Cl)cc21 [Zotepine]	1.01	1	0.877	1	0.935	0.874	1.01	0.959
CCCCC(=O)O[C@H]1CC[C@H]2[C@@H]3CCc4cc(O)ccc4[C@H]3CC[C@]12C [Estradiol Valerate]	1.05	1.05	1.08	1.01	1	1.07	0.998	1
NC(=O)c1cnccn1 [Pyrazinamide]	0.99	0.92	0.993	0.99	0.992	0.993	0.999	0.999
O=C(O[C@@H]1C[C@@H]2C[C@H]3C[C@H](C1)N2CC3=O)c1c[nH]c2ccccc12 [Dolasetron mesilate]	1.04	1.01	0.999	1.01	1.02	1.04	1.01	0.984
O=C(O)CCNC(=O)c1ccc(/N=N/c2ccc(O)c(C(=O)O)c2)cc1 [Balsalazide disodium salt]	1.03	1.03	1.05	1	1.02	1.08	0.996	1.02
O=C(O)CCC(=O)c1ccc(-c2ccccc2)cc1 [Fenbufen]	0.999	0.99	0.87	0.986	1.01	0.994	1	0.993
O=C1C(CC[S+]([O-])c2ccccc2)C(=O)N(c2ccccc2)N1c1ccccc1 (stereo not given) [Sulfinpyrazone]	0.996	1	1	0.971	1	1.01	0.998	0.985
CCOC(=O)[C@H](CCc1ccccc1)N[C@@H](C)C(=O)N1CCC[C@H]1C(=O)O [Enalapril maleate]	1	1.04	1.03	1.02	1	1.02	1.01	0.997
CC1=C(C(=O)O)N2C(=O)[C@@H](NC(=O)[C@H](N)c3ccc(O)cc3)[C@H]2SC1 [Cefadroxil]	0.979	0.937	0.967	0.997	1.01	1	0.996	0.982
CC(=O)OC[C@H]1O[C@@H]([S-])[C@H](OC(C)=O)[C@@H](OC(C)=O)[C@@H]1OC(C)=O.CCP(CC)CC.[Au+] [Auranofin]	0.877 (active)	1.01	0.67 (active)	0.672 (active)	0.00406 (active)	0.233	0.855	0.862
Cc1ccc(NC(=O)c2ccc(CN3CCN(C)CC3)cc2)cc1Nc1nccc(-c2cccnc2)n1 [Imatinib]	1.03	1.06	1.12	0.991	1.12	1.09	1.03	0.259
CC[C@H](C)C(=O)O[C@H]1CCC=C2C=C[C@H](C)[C@H](CC[C@@H]3C[C@@H](O)CC(=O)O3)[C@H]21 [Mevastatin]	1	1.01	1.02	0.974	0.952	0.989	1.01	0.922
